The source made the active and inactive calls. Unless noted, the rule behind the calls is not given here.
What was measured:
[1] = compound effects on lung adenocarcinoma cell viability – A549, calcein-AM fluorescence, 48 h, basal, profiling panel (AID 1162); conditions: higher = more signal; note: test concentration not given here
[2] = compound effects on differentiated 3T3-L1 adipocyte viability – cell-based, 3T3-L1 adipocytes, calcein-AM fluorescence, 48 h, basal, profiling panel (AID 1163); conditions: 3T3-L1 adipocytes viability, higher = more signal; note: test concentration not given here
[3] = compound effects on hepatocellular carcinoma cell viability – HepG2, calcein-AM fluorescence, 48 h, basal, profiling panel (AID 1164); conditions: higher = more signal; note: test concentration not given here
[4] = compound effects on multiple myeloma cell viability – MM1S, calcein-AM fluorescence, 48 h, basal, profiling panel (AID 1165); conditions: higher = more signal; note: test concentration not given here
[5] = calcein-AM signal in unstimulated myeloma cells – cell-based, calcein-AM fluorescence, 48 h, PK04 Diversity Set, profiling panel (AID 1166); conditions: RPMI8226 myeloma viability, higher = more signal;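 note: cells grown under basal conditions without added stimulus; test concentration not given here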
[6] = JC-1 mitochondrial signal, unstimulated HepG2 cells – cell-based, JC-1 fluorescence, 24 h, 100 nL compound, profiling panel (AID 1167); conditions: HepG2 mitochondrial potential, higher = more signal; note: test concentration not given here
[7] = JC-1 mitochondrial signal, unstimulated adipocytes – cell-based, JC-1 fluorescence, 3T3-L1 adipocytes, 24 h, 100 nL compound, profiling panel (AID 1168); conditions: JC-1 mitochondrial fluorescence, higher = more signal, called active from +8 up or from −8 down; note: test concentration not given here
[8] = JC-1 mitochondrial signal, unstimulated myeloma cells – cell-based, JC-1 fluorescence, RPMI8226, 24 h, 100 nL compound, profiling panel (AID 1169); conditions: JC-1 mitochondrial potential fluorescence, higher = more signal; note: test concentration not given here
[9] = JC-1 mitochondrial signal, unstimulated MM1S myeloma – cell-based, JC-1 fluorescence, 24 h, 100 nL compound, profiling panel (AID 1170); conditions: MM1S mitochondrial potential, higher = more signal; note: test concentration not given here
[10] = resazurin metabolic signal in A549 cells – cell-based, resazurin fluorescence, 24 h, PK04 Diversity Set, profiling panel (AID 1171); conditions: A549 viability, higher = more signal, called active from +8 up or from −8 down; note: test concentration not given here
[11] = resazurin metabolic signal in HepG2 cells – cell-based, resazurin fluorescence, 24 h, PK04 Diversity Set, profiling panel (AID 1172); conditions: HepG2 viability, higher = more signal; note: test concentration not given here
[12] = budding yeast growth changes without added modifier – OD600, strain BY4716, 24 h, basal condition, primary screen (AID 1173); conditions: S. cerevisiae BY4716 growth, OD600, 24 h; higher = more signal, called active from +8 up or from −8 down
[13] = viability profiling in MM1S myeloma cells – cell-based, resazurin fluorescence, basal, 24 h, PK04 Diversity Set, profiling panel (AID 1174); conditions: higher = more signal, called active from +8 up or from −8 down; note: test concentration not given here
[14] = target: Dihydroorotate dehydrogenase (quinone), mitochondrial (Plasmodium falciparum (isolate 3D7)) (UniProt Q08210); assay: inhibition of P. falciparum DHODH – biochemical, C-terminal His tag, absorbance 600 nm, primary screen (AID 1175); conditions: PfDHODH enzyme, DCIP absorbance 600 nm; higher = more signal, called active from +8 up or from −8 down;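 note: recombinant parasite enzyme with a five histidine tag at its C terminus; test concentration not given here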
Dihydroorotate dehydrogenase (quinone), mitochondrial (Plasmodium falciparum (isolate 3D7)), sequence (Q08210 whole entry, looked up): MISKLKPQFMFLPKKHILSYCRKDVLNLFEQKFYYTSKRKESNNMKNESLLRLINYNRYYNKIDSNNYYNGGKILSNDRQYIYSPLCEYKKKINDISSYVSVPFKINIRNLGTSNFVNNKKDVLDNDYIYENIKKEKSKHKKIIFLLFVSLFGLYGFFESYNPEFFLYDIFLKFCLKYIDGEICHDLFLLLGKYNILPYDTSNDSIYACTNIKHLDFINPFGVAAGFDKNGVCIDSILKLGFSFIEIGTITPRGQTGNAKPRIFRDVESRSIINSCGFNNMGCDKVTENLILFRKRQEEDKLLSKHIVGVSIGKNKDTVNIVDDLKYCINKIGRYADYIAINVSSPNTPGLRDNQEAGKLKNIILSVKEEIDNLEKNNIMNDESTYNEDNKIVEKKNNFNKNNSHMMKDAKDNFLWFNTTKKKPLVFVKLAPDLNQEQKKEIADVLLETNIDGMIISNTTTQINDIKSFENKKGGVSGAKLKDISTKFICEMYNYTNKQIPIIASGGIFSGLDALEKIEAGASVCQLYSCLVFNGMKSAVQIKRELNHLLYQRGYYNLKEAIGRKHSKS

[15] = inhibition of PAO1 biofilm formation – strain PAO1, LB-PBS medium, absorbance 600 nm, primary screen (AID 1176); note: test concentration not given here; conditions: P. aeruginosa PAO1 growth/biofilm, A600, 12 h; higher = more signal
[16] = growth modulation of vineyard yeast isolate – strain RM11-1a, OD600, basal, 24 h, primary screen (AID 1177);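 note: cultures grown under basal conditions with no added stressor; test concentration not given here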; conditions: S. cerevisiae RM11-1a growth, OD600, 24 h; higher = more signal, called active from +8 up or from −8 down
[17] = growth of efflux-deficient E. coli DRC39 – strain DRC39, OD650, 24 h, E. coli filamentation inducers, primary screen (AID 1178);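 note: growth measured as culture turbidity by optical density at 650 nm; test concentration not given here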; conditions: E. coli DRC39 acrAB, higher = more signal, called active from +8 up or from −8 down
[18] = growth of efflux-deficient E. coli DRC39 – strain DRC39, OD650, 48 h, E. coli filamentation inducers, primary screen (AID 1179);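 note: screen aims at cell division blockers that make cells filament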; conditions: E. coli DRC39 delta-acrAB growth, higher = more signal, called active from +8 up or from −8 down
[19] = viability profiling in RPMI8226 myeloma cells – cell-based, resazurin fluorescence, basal, 24 h, PK04 Diversity Set, profiling panel (AID 1180); conditions: higher = more signal;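 note: RPMI8826 multiple myeloma cell line at 5000 cells per well; test concentration not given here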
[20] = target: E3 ubiquitin-protein ligase XIAP (Homo sapiens) (UniProt P98170); assay: small molecules binding XIAP protein – biophysical, small-molecule microarray, fluorescence 635 nm, primary screen (AID 1181); conditions: higher = more signal;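 note: score merges 667 nm emission and signal to noise over triplicate slides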
E3 ubiquitin-protein ligase XIAP (Homo sapiens), sequence (P98170 whole entry, looked up): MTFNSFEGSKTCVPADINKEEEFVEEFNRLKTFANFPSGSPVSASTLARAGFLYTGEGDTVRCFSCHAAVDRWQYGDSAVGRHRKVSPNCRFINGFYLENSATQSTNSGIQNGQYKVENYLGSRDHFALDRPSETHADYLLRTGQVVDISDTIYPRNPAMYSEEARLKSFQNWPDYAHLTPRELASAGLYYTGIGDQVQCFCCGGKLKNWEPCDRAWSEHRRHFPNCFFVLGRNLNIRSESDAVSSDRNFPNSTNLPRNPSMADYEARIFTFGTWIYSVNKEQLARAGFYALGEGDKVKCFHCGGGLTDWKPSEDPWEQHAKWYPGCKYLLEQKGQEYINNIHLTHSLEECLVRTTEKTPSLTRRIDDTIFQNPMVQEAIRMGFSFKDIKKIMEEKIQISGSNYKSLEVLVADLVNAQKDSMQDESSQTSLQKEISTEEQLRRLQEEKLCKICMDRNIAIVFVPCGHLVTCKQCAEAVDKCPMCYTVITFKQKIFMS

Compound: COC(=O)[C@]1(Cc2ccccc2CN=[N+]=[N-])N=C(c2ccc(OCCCO)cc2)O[C@@H]1c1ccccc1CN=[N+]=[N-]
- z-score [1]: -3.46
- z-score [2]: 0.766
- z-score [3]: -4.79
- z-score [4]: -3.67
- z-score [5]: -4.08
- z-score [6]: 0.344
- z-score [7]: 0.24 (inactive)
- z-score [8]: -1.07
- z-score [9]: -2.47
- z-score [10]: -3.05 (inactive)
- z-score [11]: -1.27
- z-score [12]: 0.803 (inactive)
- z-score [13]: -3.36 (inactive)
- composite z-score [14]: 1.36 (inactive)
- z-score [15]: 3.93 (inactive)
- z-score [16]: 2.92 (inactive)
- z-score [17]: 2.1 (inactive)
- z-score [18]: 1.6 (inactive)
- z-score [19]: -4.23
- composite z-score [20]: -0.0025

Compound: C/C=C/[C@@H](CCn1cc([C@H](O)c2ccccc2)nn1)[Si](C)(C)c1ccc(OC)cc1
- z-score [1]: -0.536
- z-score [2]: 0.485
- z-score [3]: -0.713
- z-score [4]: -2.9
- z-score [5]: -3.1
- z-score [6]: -1.13
- z-score [7]: -0.255 (inactive)
- z-score [8]: -0.268
- z-score [9]: -0.462
- z-score [10]: 0.372 (inactive)
- z-score [11]: 0.121
- z-score [12]: -1.5 (inactive)
- z-score [13]: -0.567 (inactive)
- composite z-score [14]: -0.222 (inactive)
- z-score [15]: 0.0002 (inactive)
- z-score [16]: 0.72 (inactive)
- z-score [17]: 0.508 (inactive)
- z-score [18]: -0.253 (inactive)
- z-score [19]: -0.472
- composite z-score [20]: -0.0918

Compound: COC(=O)[C@H]1N=C(c2ccc(OCCCO)cc2)O[C@H]1c1ccccc1CN=[N+]=[N-]
- z-score [1]: -0.348
- z-score [2]: -0.409
- z-score [3]: 0.0036
- z-score [4]: -1.95
- z-score [5]: -0.35
- z-score [6]: -0.393
- z-score [7]: 0.957 (inactive)
- z-score [8]: 0.344
- z-score [9]: -0.823
- z-score [10]: 2.65 (inactive)
- z-score [11]: 1.55
- z-score [12]: -0.785 (inactive)
- z-score [13]: 0.236 (inactive)
- composite z-score [14]: 0.982 (inactive)
- z-score [15]: -0.043 (inactive)
- z-score [16]: 1.29 (inactive)
- z-score [17]: 0.535 (inactive)
- z-score [18]: -0.0456 (inactive)
- z-score [19]: 1.32
- composite z-score [20]: 0.331

Compound: CO[C@H]1O[C@H](CO)[C@@H](OC(=O)Nc2ccc(C(F)(F)F)cc2)[C@H](OC(=O)Nc2ccccc2)[C@H]1OC(=O)Nc1ccccc1
- z-score [1]: -3.56
- z-score [2]: 1.96
- z-score [3]: -5.2
- z-score [4]: -3.39
- z-score [5]: -4.45
- z-score [6]: -1.93
- z-score [7]: 0.575 (inactive)
- z-score [8]: -1.27
- z-score [9]: -1.45
- z-score [10]: -6.31 (inactive)
- z-score [11]: -5.15
- z-score [12]: 0.0673 (inactive)
- z-score [13]: -6.47 (inactive)
- composite z-score [14]: 0.0214 (inactive)
- z-score [15]: -0.276 (inactive)
- z-score [16]: 2.72 (inactive)
- z-score [17]: 0.201 (inactive)
- z-score [18]: -1.17 (inactive)
- z-score [19]: -6.11
- composite z-score [20]: 0.166

Compound: CN(C)C(=O)[C@@]1(CCC(=O)OC(C)(C)C)COC(c2ccc(OCCCO)cc2)=N1
- z-score [1]: 0.236
- z-score [2]: -0.417
- z-score [3]: 0.306
- z-score [4]: 0.0475
- z-score [5]: 0.0972
- z-score [6]: -0.868
- z-score [7]: 0.0942 (inactive)
- z-score [8]: 0.0733
- z-score [9]: -1.14
- z-score [10]: 0.594 (inactive)
- z-score [11]: 0.791
- z-score [12]: -0.874 (inactive)
- z-score [13]: 0.265 (inactive)
- composite z-score [14]: -0.883 (inactive)
- z-score [15]: -0.512 (inactive)
- z-score [16]: -0.0602 (inactive)
- z-score [17]: 0.115 (inactive)
- z-score [18]: 0.465 (inactive)
- z-score [19]: -0.195
- composite z-score [20]: -0.0559

Compound: COCCOC(=O)N1C(=O)[C@@]2(c3cc(C#Cc4ccc(OC)cc4)ccc31)[C@H](C(=O)N1CCc3cc(OC)c(OC)cc3C1)[C@H]1C(=O)O[C@H](c3ccccc3)[C@H](c3ccccc3)N1[C@@H]2c1ccc(OCCO)cc1
- z-score [1]: -0.403
- z-score [2]: 1.41
- z-score [3]: -1.13
- z-score [4]: -0.0142
- z-score [5]: -1.38
- z-score [6]: -0.999
- z-score [7]: 2.31 (inactive)
- z-score [8]: -0.223
- z-score [9]: -0.919
- z-score [10]: -0.0945 (inactive)
- z-score [11]: -0.562
- z-score [12]: 1.39 (inactive)
- z-score [13]: -0.12 (inactive)
- composite z-score [14]: -0.0739 (inactive)
- z-score [15]: 1.27 (inactive)
- z-score [16]: 2.92 (inactive)
- z-score [17]: -0.997 (inactive)
- z-score [18]: -1.19 (inactive)
- z-score [19]: 0.54
- composite z-score [20]: 0.365

Compound: O=C1c2ccccc2[C@](Cc2ccccc2I)(C(=O)NCC(F)(F)F)[C@H](c2ccc(CO)cc2)N1Cc1ccccc1
- z-score [1]: 0.535
- z-score [2]: 0.489
- z-score [3]: 0.43
- z-score [4]: -0.441
- z-score [5]: -1.67
- z-score [6]: -0.0706
- z-score [7]: -0.0813 (inactive)
- z-score [8]: -0.332
- z-score [9]: -0.645
- z-score [10]: 1.1 (inactive)
- z-score [11]: 0.846
- z-score [12]: -0.895 (inactive)
- z-score [13]: -0.277 (inactive)
- composite z-score [14]: -0.537 (inactive)
- z-score [15]: -0.0344 (inactive)
- z-score [16]: 0.0123 (inactive)
- z-score [17]: 0.496 (inactive)
- z-score [18]: 1.07 (inactive)
- z-score [19]: 0.675
- composite z-score [20]: -0.0962

Compound: COc1ccccc1CN1C(=O)c2ccccc2[C@](Cc2ccccc2I)(C(=O)NCCN2CCOCC2)[C@@H]1c1ccc(CO)cc1
- z-score [1]: 0.0739
- z-score [2]: 0.937
- z-score [3]: 1.26
- z-score [4]: -1.17
- z-score [5]: -2.74
- z-score [6]: 2.25
- z-score [7]: 0.833 (inactive)
- z-score [8]: -0.673
- z-score [9]: -0.454
- z-score [10]: -1.83 (inactive)
- z-score [11]: -2.07
- z-score [12]: -0.261 (inactive)
- z-score [13]: -0.914 (inactive)
- composite z-score [14]: -1.1 (inactive)
- z-score [15]: 0.817 (inactive)
- z-score [16]: -0.897 (inactive)
- z-score [17]: 0.533 (inactive)
- z-score [18]: 0.908 (inactive)
- z-score [19]: -1.66
- composite z-score [20]: -0.108

Compound: CCCC[C@@H](O)C1=C(COc2ccccc2)Cn2c(=O)n(-c3ccccc3)c(=O)n2[C@H]1CO
- z-score [1]: 0.753
- z-score [2]: 0.409
- z-score [3]: -0.0994
- z-score [4]: 0.356
- z-score [5]: -1.02
- z-score [6]: -0.368
- z-score [7]: 0.334 (inactive)
- z-score [8]: 0.42
- z-score [9]: 0.277
- z-score [10]: -0.515 (inactive)
- z-score [11]: -0.196
- z-score [12]: -4 (inactive)
- z-score [13]: 0.0088 (inactive)
- composite z-score [14]: -1.05 (inactive)
- z-score [15]: 0.789 (inactive)
- z-score [16]: -3.57 (inactive)
- z-score [17]: 1.36 (inactive)
- z-score [18]: 0.0244 (inactive)
- z-score [19]: 0.539
- composite z-score [20]: 0.106

— PubChem BioAssay
